{"source": "PubChem BioAssay AID504834", "about": "(National Center for Advancing Translational Sciences (NCATS), 2011)", "note": "Screen size: about 320,000 compounds; about 22,000 (6.9%) were called active. Roughly 27% stayed inconclusive and do not appear here. The list comes from a sample in which actives are over-represented; it also holds similar structures and randomly drawn compounds. Unmarked numbers belong to inactive results. Calls follow the shape of the dose curve; as a rule, active = well fitted inhibition curve with a large enough effect; inconclusive = small, poorly fitted or top-dose-only effect, or another doubt; inactive = no such curve, though single readings can be large or run the other way. % is scaled to controls: 0 for no effect and ±100 for the full control effect; potency is read from the fitted curve at half-maximal effect.", "data": [{"assay": "Primary qHTS for delayed death inhibitors of the malarial parasite plastid, 96 hour incubation", "settings": "P. falciparum luciferase reporter growth; series mostly up to 28.7 µM; activity change, negative = inhibition: at the top concentration", "in_short": "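96 h incubation, 37 C, 5% CO2, of luciferase-reporter P. falciparum-infected RBCs (2% hematocrit, 0.05% parasitemia final) with test compounds; endpoint luminescence.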", "units": {"activity change, negative = inhibition": "%"}, "values": [{"molecule": "O=C(Nc1ccccc1N1CCOCC1)c1ccc(OCc2cscn2)cc1", "activity change, negative = inhibition": -15.1}, {"molecule": "CN(C)c1ccc(C2N(C)C(=O)c3ccccc3N2C)cc1", "note": "(centres undefined)", "activity change, negative = inhibition": 0}, {"molecule": "CCOc1ccc(C(=O)Nc2cccc(SC)c2)cc1", "activity change, negative = inhibition": 186}, {"molecule": "CCOC(=O)Cc1csc(SCC(=O)Nc2ccc(C)cc2F)n1", "activity change, negative = inhibition": 21.7}, {"molecule": "COc1ccc(CC(=O)NCC(=O)N/N=C/c2cc(Br)ccc2OC)cc1", "activity change, negative = inhibition": -8.14}, {"molecule": "CCc1nc2ccccc2c(C(=O)NCc2ccc(OC)cc2)c1C", "activity change, negative = inhibition": -18.8}, {"molecule": "Cc1cccc(N2CC(C(=O)Nc3ccccc3N3CCCC3)CC2=O)c1C", "note": "(centres undefined)", "Potency": "5.22 µM (active)"}, {"molecule": "CCOc1ccc(NS(=O)(=O)c2ccc(C(=O)NCC(c3ccccc3OC)N3CCCC3)cc2)cc1", "note": "(centres undefined)", "Potency": "14.7 µM (active)"}, {"molecule": "CN(C)C(=O)c1nc2ccc(Cl)cn2c1CNCc1cccc(OC(F)(F)F)c1", "activity change, negative = inhibition": -21}, {"molecule": "CCN(CC)C(=O)CC(c1ccc2c(c1)OCO2)c1c(OC)cc(OC)c2c(-c3ccccc3)cc(=O)oc12", "note": "(centres undefined)", "Potency": "11.7 µM (active)"}, {"molecule": "CN(CCNC(=O)c1cc2c(-c3ccccc3F)nn(C)c2s1)C1CCCCC1", "activity change, negative = inhibition": 3.44}, {"molecule": "COc1ccccc1C(=O)NC(=S)Nc1ccccc1N1CCCCC1", "activity change, negative = inhibition": 25.3}, {"molecule": "CCC(=O)Nc1cccc(C2=NOC3(C2)C[C@@H](C(N)=O)N(C(=O)c2cc([N+](=O)[O-])cc([N+](=O)[O-])c2C)C3)c1", "note": "(some centres undefined)", "Potency": "0.0657 µM (active)"}, {"molecule": "CN1CCN(C2=NCCO2)CC1", "activity change, negative = inhibition": 6.75}, {"molecule": "C/C(=N\\Nc1ccc(S(N)(=O)=O)cc1[N+](=O)[O-])c1cccs1", "activity change, negative = inhibition": 7.59}, {"molecule": "COc1ccc(CNC(=O)C2CCN(S(=O)(=O)c3ccc(SC)cc3)CC2)cc1", "activity change, negative = inhibition": 2.03}, {"molecule": "COc1cccc(C2CC(c3cccs3)=NN2C(=O)CSC2=NCCS2)c1OC", "note": "(centres undefined)", "Potency": "6.57 µM (active)"}, {"molecule": "O=C(N/N=C/c1ccccc1O)C1CCCC1", "activity change, negative = inhibition": -102}, {"molecule": "Cc1cccc(C(=O)NCC(=O)OCC(=O)N(C)CC(=O)Nc2ccccc2Cl)c1", "activity change, negative = inhibition": -24.1}, {"molecule": "CCOc1ccc(S(=O)(=O)N2CCC(C(=O)NCc3ccccn3)CC2)cc1Cl", "activity change, negative = inhibition": -3.21}, {"molecule": "CCOC(=O)c1[nH]ncc1CN1CCCC(C(=O)c2ccc(OC)cc2C)C1", "note": "(centres undefined)", "Potency": "8.28 µM (active)"}, {"molecule": "COc1ccc(CN2CCN(Cc3ccc(OC)c(OC)c3OC)CC2)cc1", "activity change, negative = inhibition": -5.74}, {"molecule": "CCOC(=O)c1c(NC(=O)c2ccc(N3CCOCC3)c([N+](=O)[O-])c2)sc(C)c1C", "activity change, negative = inhibition": 3.58}, {"molecule": "O=C(Cn1c(-c2cncs2)nc2ccccc21)NC1CCCC1", "Potency": "9.28 µM (active)"}, {"molecule": "COc1ccc(NC(=O)c2cc([N+](=O)[O-])ccc2NC(=O)CNC2CCCCC2C)c(OC)c1", "note": "(centres undefined)", "activity change, negative = inhibition": 34.8}, {"molecule": "CC(=O)Nc1ccc(Nc2nc3c(S(=O)(=O)c4ccc(C)c(C)c4)nnn3c3ccccc23)cc1", "activity change, negative = inhibition": 25}, {"molecule": "OC(c1nc2ccccc2[nH]1)C(O)C(O)C(O)c1nc2ccccc2[nH]1", "note": "(centres undefined)", "activity change, negative = inhibition": 30.2}, {"molecule": "COc1ccc(CCNC(=O)CCCCCNC(=O)N2CCn3c2nc2ccccc23)cc1OC", "Potency": "14.7 µM (active)"}, {"molecule": "Cc1ccc(C(CC(=O)O)NC(=O)c2ccc(S(=O)(=O)N3CCCC3)cc2)cc1", "note": "(centres undefined)", "activity change, negative = inhibition": 22.2}, {"molecule": "CCc1ccc(C2C(C#N)=C(N)Oc3n[nH]c(CC(=O)OC)c32)cc1", "note": "(centres undefined)", "activity change, negative = inhibition": -3.61}, {"molecule": "CCN(C(=O)CSc1nnc(-c2ccc(OC(F)F)cc2)n1N)C1CCS(=O)(=O)C1", "note": "(centres undefined)", "activity change, negative = inhibition": 7.28}, {"molecule": "COc1ccc(C2=NN(C(=O)CCC(=O)O)C(c3cccs3)C2)cc1OC", "note": "(centres undefined)", "activity change, negative = inhibition": 23.4}, {"molecule": "CC(C)[C@H](NC(=O)N1CC(=O)Nc2ccccc21)C(=O)N[C@@H](Cc1c[nH]c2ccccc12)C(=O)O", "activity change, negative = inhibition": -23.4}, {"molecule": "CC(C)CCN1CCN=C1N(C)C", "activity change, negative = inhibition": 0}, {"molecule": "Cc1ccc(NC(=O)CSc2nc(CSc3ccc(C)cc3)cc(=O)[nH]2)cc1", "activity change, negative = inhibition": -16.4}, {"molecule": "CC1CCC(NC(=O)C2c3ccccc3C(=O)N2Cc2ccc3c(c2)OCO3)CC1", "note": "(centres undefined)", "activity change, negative = inhibition": 56.1}, {"molecule": "COc1ccc(N(CC(=O)Nc2ccc(F)c(F)c2)S(=O)(=O)c2c(C)[nH]c(=O)[nH]c2=O)cc1", "activity change, negative = inhibition": 15.3}, {"molecule": "Cc1cc(=O)cc(C)n1-c1ccc(Cl)c(Cl)c1", "activity change, negative = inhibition": -1.31}, {"molecule": "CCN(CC)c1ccc(/C=N/NC(=O)CNC(=O)c2cccnc2)cc1", "activity change, negative = inhibition": -2.84}, {"molecule": "Cc1c(CNCCc2ccccc2)c(C(=O)O)c(C)n1-c1ccccc1", "activity change, negative = inhibition": 0}, {"molecule": "CSc1ccccc1NC(=O)C(C)N1C(=O)c2ccccc2S1(=O)=O", "note": "(centres undefined)", "activity change, negative = inhibition": 18.5}, {"molecule": "CCOc1c(OC)cc(C2C(C#N)=C(N)Oc3n[nH]c(-c4ccncc4)c32)cc1OC", "note": "(centres undefined)", "activity change, negative = inhibition": 16.2}, {"molecule": "C=CCN(C(=O)Nc1ccc2c(c1)nc(C)n2C)c1ccccc1", "activity change, negative = inhibition": 128}, {"molecule": "Cc1ccc(NS(=O)(=O)c2ccc3c(c2)NC(=O)CO3)cc1", "activity change, negative = inhibition": 42.8}, {"molecule": "O=C(Nc1ccccc1)C1CC(=O)n2c(nc3ccccc32)N1", "note": "(centres undefined)", "activity change, negative = inhibition": 16.1}, {"molecule": "O=C(c1cccs1)N1CCN(C(=O)N2CCOCC2)CC1", "activity change, negative = inhibition": -9.34}, {"molecule": "CCC(C)NC(=O)C1c2ccccc2C(=O)N1Cc1ccccc1", "note": "(centres undefined)", "activity change, negative = inhibition": 3.04}, {"molecule": "CCOC(=O)c1cc(=O)c2ccc(OCc3ccccc3)cc2o1", "activity change, negative = inhibition": 27.5}, {"molecule": "Cc1ccc(-n2ncc3c2CCCC3NC(=O)c2cnccn2)cc1C", "note": "(centres undefined)", "activity change, negative = inhibition": 27.8}]}]}
